“And” between values parts separate entries of the source, which are not always exact repeats. Equal entries are not always repeated. Inconclusive results are not listed. The source made the active and inactive calls. Unless noted, calls follow the shape of the dose curve; as a rule, active = well fitted curve in the direction sought with a large enough effect; inconclusive = small, poorly fitted or top-dose-only effect, or another doubt; inactive = no such curve, though single readings can be large; an effect the other way counts as inactive or inconclusive.
How the values were obtained:
[1] = Cell Viability - SK-N-SH (AID 435; calls by dose curve;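 also: potency is read from the fitted curve at half-maximal effect; compound exposure lasted 40 h at 37 °C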); conditions: SK-N-SH neuroblastoma cell viability qHTS
Summary of the method: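 Luminescent ATP signal served as the viability read-out after 40 hours of compound treatment of human neuroblastoma SK-N-SH cells. Concentration-response data, scaled between DMSO and 100 uM tamoxifen, gave AC50 values by standard Hill modeling.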

[2] = Cell Viability - Renal Proximal Tubule (AID 545); conditions: renal proximal tubule cells viability; series mostly up to 91.7 µM; also: nearly all actives have a fitted effect of over 40% in size
Summary of the method: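 Luminescent ATP signal (CellTiter-Glo) served as the viability read-out after 40 hr compound exposure of freshly isolated rat proximal tubule cells at 37 °C. Concentration-dependent ATP loss was fitted with the Hill equation to give AC50.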

[3] = Cellular Toxicity (caspase-3) HepG2 (AID 654); conditions: HepG2 caspase-3 activation, luminescence, 0% = DMSO only, 100% = tamoxifen; series mostly up to 92.2 µM;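 also: cells exposed to compound for 16 hours before reading; 0% = DMSO alone and 100% = caspase signal from 100 µM tamoxifen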
Summary of the method: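 Concentration-response AC50 values reflect caspase-3/7 induction in HepG2 cells after 16 hours of compound exposure, quantified by luminescence from liberated aminoluciferin and referenced to 100 uM tamoxifen as full stimulation.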

[4] = Cellular Toxicity (caspase-3) SK-N-SH (AID 661); conditions: SK-N-SH caspase-3 activation, qHTS; series mostly up to 91.7 µM;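 also: 0% = DMSO basal and 100% = 10 µM staurosporine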
Summary of the method: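 Apoptosis readout in SK-N-SH neuroblastoma: Caspase-Glo 3/7 luminescence following 16 hr treatment in complete culture medium. Normalization used DMSO and 10 uM staurosporine controls.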

[5] = Cell Viability - LYMP2-004 (AID 966); conditions: LYMP2-004 lymphoblastoid cell viability, qHTS; series mostly up to 92.2 µM;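 also: cells exposed to compound for 24 h; plate controls were DMSO only for no effect and tetraoctylammonium bromide control for full effect; nearly all actives have a fitted effect of over 65% in size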
Summary of the method: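 Viable-cell number estimated from ATP luminescence (CellTiter-Glo) in 2500 human lymphoblastoid cells/well after 24 hr at 37 C with compound. AC50 fitted to the standard Hill equation.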

[6] = Cell Viability - LYMP2-015 (AID 971); conditions: LYMP2-015 lymphoblastoid cell viability; series mostly up to 92.2 µM;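 also: cells exposed to compound for 24 h; 0% = DMSO only and full effect = 92 µM tetraoctylammonium bromide; nearly all actives have a fitted effect of over 55% in size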
Summary of the method: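 AC50 values reflect Hill-model fits of ATP-based luminescence (CellTiter-Glo) from a human lymphoblastoid line, 2500 cells/well, treated 24 hr at 37 C.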

[7] = Cell Viability - LYMP2-010 (AID 981); conditions: LYMP2-010 lymphoblastoid cell viability, qHTS; series mostly up to 92.2 µM;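 also: cells exposed to compound for 24 hours at 37 °C; % is scaled to controls: 0 for no effect and ±100 for the full control effect; nearly all actives have a fitted effect of over 55% in size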
Summary of the method: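 This 24 hr viability screen uses LYMP2-010 lymphoblastoid cells, quantifies ATP via luciferase luminescence, and derives AC50 from Hill fits of qHTS concentration-response data.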

[8] = Cell Viability - LYMP2-012 (AID 982); conditions: LYMP2-012 lymphoblastoid cell viability qHTS; series mostly up to 92.2 µM;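 also: cellular ATP by luciferase luminescence where a drop means cytotoxicity; cells exposed to compound for one day before reading; 0% = DMSO only and full loss = 92 µM tetraoctylammonium bromide; nearly all actives have a fitted effect of over 55% in size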
[9] = Cell Viability - LYMP2-018 (AID 985); conditions: LYMP2-018 lymphoblastoid cells, viability (qHTS); series mostly up to 92.2 µM;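 also: plate controls were DMSO only for no effect and tetraoctylammonium bromide at 92 µM for full effect; nearly all actives have a fitted effect of over 50% in size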
Summary of the method: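 In this qHTS viability assay, cells are treated for 24 hr and cellular ATP is quantified by luciferase-based luminescence, with tetraoctylammonium bromide as positive control.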

[10] = Cell Viability - LYMP2-020 (AID 986); conditions: series mostly up to 92.2 µM;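 also: cells exposed to compound for 24 h at 37 °C; plate controls were DMSO only for no effect and tetraoctylammonium bromide at 92 µM for full effect; nearly all actives have a fitted effect of over 55% in size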
Summary of the method: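 Cells at 2500 per well receive a 24 hr compound exposure at 37 C. Viability is measured as ATP-dependent luciferase luminescence, with AC50 modeled from qHTS concentration-response curves.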

[11] = qHTS assay for small molecule agonists of retinoid X receptor alpha signaling (AID 588544; calls by dose curve;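 as to activation: 0% = DMSO basal wells and 100% = reference agonist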); conditions: HEK293T RXRa-UAS-bla, beta-lactamase reporter, 18 h; 530 nm emission
[12] = molecular target: Retinoic acid receptor RXR-alpha (Homo sapiens) (UniProt P19793); assay: as above; conditions: HEK293T RXRa-UAS-bla, beta-lactamase reporter, 18 h; series mostly up to 76.7 µM
Chain of Retinoic acid receptor RXR-alpha (Homo sapiens) (P19793 whole entry, looked up): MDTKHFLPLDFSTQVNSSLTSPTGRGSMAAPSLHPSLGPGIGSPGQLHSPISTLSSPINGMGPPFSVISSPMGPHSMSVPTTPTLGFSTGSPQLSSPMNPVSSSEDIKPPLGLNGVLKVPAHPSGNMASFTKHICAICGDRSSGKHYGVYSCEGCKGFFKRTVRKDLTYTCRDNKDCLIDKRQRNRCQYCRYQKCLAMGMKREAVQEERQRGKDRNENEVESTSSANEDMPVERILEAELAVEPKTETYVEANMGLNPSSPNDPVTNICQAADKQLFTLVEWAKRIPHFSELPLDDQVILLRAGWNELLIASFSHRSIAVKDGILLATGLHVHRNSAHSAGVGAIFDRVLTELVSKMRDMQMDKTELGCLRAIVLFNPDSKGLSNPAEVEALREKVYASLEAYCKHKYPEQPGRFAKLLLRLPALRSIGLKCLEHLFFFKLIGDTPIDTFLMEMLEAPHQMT

[13] = molecular target: Thyroid hormone receptor beta (Homo sapiens) (UniProt P10828); assay: qHTS assay for small molecule agonists of thyroid hormone receptor beta signaling (AID 588545; calls by dose curve;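 also: 0% = DMSO only and 100% = 10 nM T3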); conditions: TR-UAS-bla GripTite HEK 293, beta-lactamase ratio, agonist mode, 18 h; series mostly up to 76.7 µM
Chain of Thyroid hormone receptor beta (Homo sapiens) (P10828 whole entry, looked up): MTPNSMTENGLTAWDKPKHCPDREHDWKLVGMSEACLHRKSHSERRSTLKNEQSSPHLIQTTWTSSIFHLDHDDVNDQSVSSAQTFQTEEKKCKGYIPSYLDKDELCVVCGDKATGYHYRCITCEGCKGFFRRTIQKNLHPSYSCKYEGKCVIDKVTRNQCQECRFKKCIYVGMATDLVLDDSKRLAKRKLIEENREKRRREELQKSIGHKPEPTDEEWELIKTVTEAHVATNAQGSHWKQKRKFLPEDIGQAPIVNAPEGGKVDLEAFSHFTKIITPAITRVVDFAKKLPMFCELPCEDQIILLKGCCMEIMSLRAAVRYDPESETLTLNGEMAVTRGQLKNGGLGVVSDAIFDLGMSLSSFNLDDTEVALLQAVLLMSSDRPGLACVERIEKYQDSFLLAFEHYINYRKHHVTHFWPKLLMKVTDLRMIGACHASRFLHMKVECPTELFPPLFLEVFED
Summary of the method: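 TR-UAS-bla-GripTite HEK 293 cells in medium with 2% charcoal/dextran FBS, 0.1 mM NEAA and 1 mM sodium pyruvate were treated with titrated compounds for 18 hrs at 37 C. Beta-lactamase reporter was read with CCF4 dye (ex 405, em 460/530 nm); EC50 from Hill fits.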

[14] = qHTS assay for small molecule antagonists of retinoid X receptor alpha signaling (AID 588546; active = well fitted inhibition curve with a large enough effect in the signal ratio, with a control signal flat, not every such curve was filed as active; the % refers to the signal ratio;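 also: cells stimulated with 9-cis-retinoic acid as agonist; % is scaled to controls: 0 for no effect and ±100 for the full control effect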); conditions: HEK293T RXRa-UAS-bla, beta-lactamase ratio, antagonist mode; measured here: W530 green channel, cytotoxicity proxy
Summary of the method: (§1)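 Beta-lactamase reporter inhibition, read as CCF4 fluorescence ratio (ex 405, em 460/530 nm) after 2 h at RT. HEK293T UAS-bla cells, 2500/well, were stimulated with 9-cis-RA at 500 or 100 nM final alongside test compound for 18 h at 37 C.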

[15] = molecular target: Retinoic acid receptor RXR-alpha (Homo sapiens) (UniProt P19793); assay: as above; conditions: HEK293T RXRa-UAS-bla, beta-lactamase ratio, antagonist mode
Summary of the method: as §1

[16] = molecular target: Voltage-gated inwardly rectifying potassium channel KCNH2 (Homo sapiens) (UniProt Q12809); assay: qHTS Assay for Small Molecule Inhibitors of the Human hERG Channel Activity (AID 588834); conditions: U2OS BacMam hERG, FluxOR thallium flux fluorescence; series mostly up to 92.2 µM;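 also: top concentration of the series differs between compounds; % is scaled to controls: 0 for no effect and ±100 for the full control effect; lower thallium flux fluorescence means stronger hERG block; nearly all actives have a fitted effect of over 50% in size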
Chain of Voltage-gated inwardly rectifying potassium channel KCNH2 (Homo sapiens) (Q12809 whole entry, looked up): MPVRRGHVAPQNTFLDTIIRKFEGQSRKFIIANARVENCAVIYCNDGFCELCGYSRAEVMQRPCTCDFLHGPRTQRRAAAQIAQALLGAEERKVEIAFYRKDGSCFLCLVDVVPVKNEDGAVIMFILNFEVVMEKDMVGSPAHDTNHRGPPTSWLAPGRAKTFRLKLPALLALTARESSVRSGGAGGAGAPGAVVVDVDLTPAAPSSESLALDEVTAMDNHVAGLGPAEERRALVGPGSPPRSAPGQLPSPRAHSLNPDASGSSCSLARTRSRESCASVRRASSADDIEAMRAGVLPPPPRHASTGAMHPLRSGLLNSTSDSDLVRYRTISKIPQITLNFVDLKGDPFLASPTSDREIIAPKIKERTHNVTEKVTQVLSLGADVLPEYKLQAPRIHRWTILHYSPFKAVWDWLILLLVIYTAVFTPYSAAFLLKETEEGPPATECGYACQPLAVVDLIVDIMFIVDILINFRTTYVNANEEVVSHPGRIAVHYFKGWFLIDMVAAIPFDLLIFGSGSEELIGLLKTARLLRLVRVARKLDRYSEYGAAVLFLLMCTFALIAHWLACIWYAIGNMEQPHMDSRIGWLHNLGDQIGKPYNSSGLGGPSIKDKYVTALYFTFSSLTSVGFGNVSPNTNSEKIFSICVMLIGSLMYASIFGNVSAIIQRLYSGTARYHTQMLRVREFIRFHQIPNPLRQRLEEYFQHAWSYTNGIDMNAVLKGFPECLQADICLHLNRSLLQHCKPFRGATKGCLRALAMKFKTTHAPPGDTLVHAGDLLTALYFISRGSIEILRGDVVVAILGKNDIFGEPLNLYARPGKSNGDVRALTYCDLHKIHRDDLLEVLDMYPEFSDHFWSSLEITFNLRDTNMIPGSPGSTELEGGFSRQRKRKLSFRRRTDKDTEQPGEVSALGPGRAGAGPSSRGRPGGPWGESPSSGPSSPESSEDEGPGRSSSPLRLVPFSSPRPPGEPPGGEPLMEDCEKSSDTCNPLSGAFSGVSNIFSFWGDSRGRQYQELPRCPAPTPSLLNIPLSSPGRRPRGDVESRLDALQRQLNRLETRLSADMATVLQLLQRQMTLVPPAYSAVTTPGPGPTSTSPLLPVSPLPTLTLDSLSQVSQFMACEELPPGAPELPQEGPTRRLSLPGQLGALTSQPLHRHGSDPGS
Summary of the method: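 Step 1: BacMam hERG transduction of U2OS, 4 hrs RT. Step 2: overnight 37 °C, plate 2000 cells/well, 4 hr. Step 3: FluxOR load, compound 10 min, stimulate, read fluorescence.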

[17] = qHTS assay for environmental chemicals that activate the Aryl hydrocarbon Receptor (AhR) signaling pathway (AID 651777); conditions: 1A2-DRE human hepatoma cells, luciferase, 24 h; activation: stronger effect = higher value; also: nearly all actives have a fitted effect of over 15% in size; also: potency is read from the fitted curve at half-maximal effect; as to activation: % of control where 0% means no effect
Summary of the method: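 Following a 24 hr incubation with test chemicals at 37 C and 5% CO2, 1A2-DRE human hepatoma cells received One-Glo reagent; after 30 min at room temperature, luciferase output reflected CYP1A2 induction via AhR.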

[18] = molecular target: Nuclear receptor ROR-gamma (Homo sapiens) (UniProt P51449); assay: qHTS assay for small molecule antagonists of the retinoid-related orphan receptor gamma (ROR-gamma) signaling pathway (AID 651802); conditions: ROR-gamma antagonist cell reporter assay; series mostly up to 92.2 µM;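 also: CHO cells with doxycycline-induced ROR-gamma expression; luciferase reporter luminescence driven by ROR response element; % is scaled to controls: 0 for no effect and ±100 for the full control effect; nearly all actives have a fitted effect of over 60% in size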
Chain of Nuclear receptor ROR-gamma (Homo sapiens) (P51449 whole entry, looked up): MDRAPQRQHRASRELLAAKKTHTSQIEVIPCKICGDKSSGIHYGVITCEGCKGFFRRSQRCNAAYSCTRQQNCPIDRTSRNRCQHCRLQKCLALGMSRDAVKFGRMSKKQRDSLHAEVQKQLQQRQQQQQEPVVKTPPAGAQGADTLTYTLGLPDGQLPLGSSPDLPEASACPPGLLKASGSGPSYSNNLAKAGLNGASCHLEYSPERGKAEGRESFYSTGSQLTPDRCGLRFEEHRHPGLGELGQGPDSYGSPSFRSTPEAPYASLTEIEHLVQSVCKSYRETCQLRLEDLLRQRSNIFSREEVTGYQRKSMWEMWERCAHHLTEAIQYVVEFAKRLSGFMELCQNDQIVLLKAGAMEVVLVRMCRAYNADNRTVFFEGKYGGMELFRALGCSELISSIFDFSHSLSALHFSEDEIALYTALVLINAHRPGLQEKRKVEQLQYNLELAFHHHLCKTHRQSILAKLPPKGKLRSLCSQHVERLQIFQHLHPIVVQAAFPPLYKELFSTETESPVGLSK
Summary of the method: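 Doxycycline-induced reporter activity in engineered CHO cells (TET-inducible ROR, RORE-LUC) was measured by luminescence after 16hr compound exposure at 37C.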

[19] = qHTS assay for cell viability of the p53RE-bla HCT-116 cell line (AID 743292); conditions: p53RE-bla HCT-116 viability, ATP luminescence, 16 h; series mostly up to 95 µM
Summary of the method: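 After plating at 4,000 cells per well and a 5 h rest at 37 C, HCT-116 cells carrying p53RE-bla received test chemicals in DMSO. Sixteen hours later at 37 C, CellTiter-Glo was added and luminescence recorded following 30 min at room temperature.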

[20] = molecular target: Cytochrome P450 3A4 (Homo sapiens) (UniProt P08684); assay: qHTS Assay for Inhibitors and Substrates of Cytochrome P450 3A4 (AID 884); conditions: recombinant CYP3A4, Luciferin-PPXE luminescence; series mostly up to 57.1 µM; also: nearly all actives have a fitted effect of over 50% in size; also: potency is read from the fitted curve at half-maximal effect
Chain of Cytochrome P450 3A4 (Homo sapiens) (P08684 whole entry, looked up): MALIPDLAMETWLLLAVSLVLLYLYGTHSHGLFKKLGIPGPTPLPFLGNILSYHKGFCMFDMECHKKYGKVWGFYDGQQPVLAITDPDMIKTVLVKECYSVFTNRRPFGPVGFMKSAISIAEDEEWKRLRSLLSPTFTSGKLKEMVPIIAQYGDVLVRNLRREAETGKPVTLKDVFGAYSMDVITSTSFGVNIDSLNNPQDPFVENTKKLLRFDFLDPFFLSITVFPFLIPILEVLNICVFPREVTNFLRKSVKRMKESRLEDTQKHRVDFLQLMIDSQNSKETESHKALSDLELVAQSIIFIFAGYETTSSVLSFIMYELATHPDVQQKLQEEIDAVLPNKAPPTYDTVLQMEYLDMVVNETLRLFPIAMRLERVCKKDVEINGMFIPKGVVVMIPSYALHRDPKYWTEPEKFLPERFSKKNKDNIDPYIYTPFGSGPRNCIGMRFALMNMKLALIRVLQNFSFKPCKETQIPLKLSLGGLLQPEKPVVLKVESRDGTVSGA
Summary of the method: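 Luminescent readout of luciferin produced by CYP3A4 (20 nM) dealkylation of Luciferin-PPXE, 25 uM (its KM). NADPH-driven reaction ran 60 min at RT after 10 min compound preincubation; data scaled to 57 uM ketoconazole as 100% inhibition.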

Nc1cc(Cl)cc(Cl)c1
-17%: max response [11]
-5.15%: max response [14]
inactive: Potency [1] > 92 µM | outcome [2] | outcome [3] | Potency [4] | Potency [5] | Potency [6] | Potency [7] | Potency [8] | Potency [9] | Potency [10] | outcome [12] | Potency [13] | max response [15] 0.872% | Potency [16] | activation [17] -0.276% | Potency [18] | Potency [19]

CC(C)C#N
-7.48%: max response [14]
-7.08%: max response [11]
inactive: Potency [1] > 92 µM | outcome [2] | outcome [3] | Potency [4] | Potency [20] | Potency [5] | Potency [6] | Potency [7] | Potency [8] | Potency [9] | Potency [10] | outcome [12] | Potency [13] | max response [15] 2.91% | Potency [16] | activation [17] 0.256% | Potency [18]

Cc1ccc2c(c1N)C(=O)c1ccccc1C2=O
-11.3% and 17.2%: max response [11]
inactive: Potency [1] > 92 µM | outcome [2] | outcome [3] | Potency [4] | Potency [5] | Potency [6] | Potency [7] | Potency [8] | Potency [9] | Potency [10] | outcome [12] | Potency [13] | max response [15] 9.57% and -23.7% | Potency [18] | Potency [19]
-0.33% and -4.6%: max response [14]
active: Potency [20] 5.01 µM | Potency [17] 28.2 µM

Cc1cccc(C)c1N
-4.18%: max response [14]
-2.21%: max response [11]
inactive: Potency [1] > 92 µM | outcome [2] | outcome [3] | Potency [4] | Potency [20] | Potency [5] | Potency [6] | Potency [7] | Potency [8] | Potency [9] | Potency [10] | outcome [12] | Potency [13] | max response [15] 17.5% | Potency [16] | activation [17] 1.32% | Potency [18] | Potency [19]

O=C(O)c1cc(Cl)ccc1Cl
-6.74%: max response [11]
-9.46%: max response [14]
inactive: Potency [1] > 92 µM | outcome [2] | outcome [3] | Potency [4] | Potency [20] | Potency [5] | Potency [6] | Potency [7] | Potency [8] | Potency [9] | Potency [10] | outcome [12] | Potency [13] | max response [15] -2.77% | Potency [16] | activation [17] -1.02% | Potency [18] | Potency [19]

O=[N+]([O-])c1c(Cl)c(Cl)c(Cl)c(Cl)c1Cl
-1.28%: max response [14]
-0.246% and 22.3%: max response [11]
inactive: Potency [1] > 92 µM | outcome [2] | outcome [3] | Potency [4] | Potency [20] | Potency [5] | Potency [6] | Potency [7] | Potency [8] | Potency [9] | Potency [10] | outcome [12] | Potency [13] | max response [15] -5.68% | Potency [16] | activation [17] -0.0122% and 2.68% | Potency [18] | Potency [19]

Source: PubChem BioAssay (NCATS)
